GPR151 activ: activators of human GPR151, primary screen, cell-based, PathHunter beta-arrestin, luminescence. PathHunter beta-arrestin GPR151 cells. G-protein coupled receptor 151 (Homo sapiens), Q8TDV0. activation, % at 11.2 µM. AID 1508602, 2020. actives 1% (n = 650,000); in the data active = activation above about 4.9%
TEAD-YAP inh: TEAD-YAP interaction inhibition, primary screen, TEAD-YAP interaction inhibitor project, luminescence, HEK-TIYL cells; TEAD-Gal4/YAP UAS-luciferase luminescence; AID 1259422, 2018; inhibition, % at 9.12 µM; actives 1.4% (n = 640,000); in the data active = inhibition above about 32%
FBW7 act: FBW7 E3 ligase activators, primary screen, biochemical, AlphaScreen, human; normalized activity (activation), % at 26.1 µM; AlphaScreen FBW7–phospho-cyclin E peptide binding, activator screen; F-box/WD repeat-containing protein 7 (Homo sapiens), Q969H0; actives 0.13% (n = 650,000); in the data active = normalized activity above about 1.9%;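 note: purified mutant Fbw7 with reduced substrate affinity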
Target sequence (Q969H0 whole entry, looked up): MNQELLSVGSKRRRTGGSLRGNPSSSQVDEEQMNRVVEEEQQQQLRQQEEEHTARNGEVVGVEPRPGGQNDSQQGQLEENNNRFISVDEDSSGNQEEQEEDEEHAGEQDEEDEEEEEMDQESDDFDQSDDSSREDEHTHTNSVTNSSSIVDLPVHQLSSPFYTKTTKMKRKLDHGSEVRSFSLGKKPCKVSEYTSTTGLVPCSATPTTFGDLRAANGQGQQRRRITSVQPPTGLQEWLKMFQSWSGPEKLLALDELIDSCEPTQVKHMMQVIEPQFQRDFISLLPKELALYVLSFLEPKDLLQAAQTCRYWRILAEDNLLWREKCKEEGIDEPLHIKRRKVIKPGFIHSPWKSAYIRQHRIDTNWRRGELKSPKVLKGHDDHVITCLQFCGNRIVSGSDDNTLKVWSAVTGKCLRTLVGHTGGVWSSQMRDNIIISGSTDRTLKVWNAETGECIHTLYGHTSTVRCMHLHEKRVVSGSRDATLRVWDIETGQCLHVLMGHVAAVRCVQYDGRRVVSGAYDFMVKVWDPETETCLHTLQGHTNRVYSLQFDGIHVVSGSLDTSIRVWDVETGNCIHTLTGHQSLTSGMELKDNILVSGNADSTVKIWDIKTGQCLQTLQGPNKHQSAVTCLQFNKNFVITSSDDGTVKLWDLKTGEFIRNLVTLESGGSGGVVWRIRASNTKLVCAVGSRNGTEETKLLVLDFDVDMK
MITF inh: MITF inhibitors, primary screen, biochemical, AlphaScreen, human | AID 1259374, 2018 | inhibition, % at 2.6 µM | AlphaScreen MITF homodimerization, bead proximity signal | Microphthalmia-associated transcription factor (Homo sapiens), O75030 | actives 0.91% (n = 650,000); in the data active = inhibition above about 50%
MITF confirm: MITF inhibitors, retest of hits, confirmation, biochemical, AlphaScreen, triplicate | AlphaScreen MITF homodimerization, biotin/His-MITF beads | inhibition, % at 2.6 µM | actives 16% (n = 4,700) | shares compounds with MITF inh;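 active = inhibition above a cutoff derived from the DMSO control wells, cut at about 28% in these data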;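 note: inhibitors lower the bead chemiluminescence by keeping MITF from dimerizing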
AS interf DR: AlphaScreen optical interference compounds, dose response, counter-screen, biochemical, HTS; AlphaScreen optical interference counterscreen, cell-free; shares compounds with MITF inh; AID 1259373, 2018; IC50, µM; actives 6% (n = 480); call rule not given here
AS interf ctr: AlphaScreen optical interference compounds, counter-screen for MITF inhibitor project, biochemical, triplicate. shares compounds with MITF inh. LysRS AlphaScreen counterscreen, signal interference. inhibition, % at 2.6 µM. actives 7.6% (n = 4,700). AID 1259376, 2018;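 active = inhibition above a cutoff derived from the DMSO control wells, cut at about 30% in these data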
Numbers stand for hits; 0 = inactive; - = no result given. Sampled rows, rich in hits. Any-hit rate of the full collection: about 3.5%.

SMILES | GPR151 activ | TEAD-YAP inh | FBW7 act | MITF inh | MITF confirm | AS interf ctr | others
COc1cc(OC)c(OC)cc1CN1CCN(Cc2ccccc2F)CC1 | 0 | 0 | 0 | 76.9 | 0 | 0
CCOC(=O)c1cnc2ccc(OCC)cc2c1Nc1ccccc1OC | 0 | 0 | 0 | 0 | - | -
CCN(CC)Cc1cccc2cccnc12 | 0 | 0 | 0 | 0 | - | -
CCOc1ccc(/C=C/C(=O)NC2CCCC2)cc1 | 0 | 0 | 0 | 0 | - | -
COc1ncc(-c2cnc3ccc(NC4CCOCC4)nn23)c(OC)n1 | 0 | 0 | 0 | 68.5 | 0 | 0
CCOC(=O)N1CCN(C(=O)C2CCN(Cc3ccc(OC)c(OC)c3)CC2)CC1 | 0 | 0 | 0 | 52 | 0 | 0
C=CCOc1ccc2c3c(c(=O)oc2c1C)CCC3 | 0 | 0 | 0 | 54 | 0 | 0
S=c1[nH]nc(-c2ccncc2)n1/N=C/c1ccco1 | 0 | 0 | 0 | 0 | - | -
O=C1/C(=C/c2cccnc2)CCCC/C1=C\c1cccnc1 | 0 | 0 | 0 | 0 | - | -
CN1CCN(c2ccc(-c3cccc(C=O)c3)cn2)CC1 | 0 | 0 | 0 | 0 | - | -
N=C1SCC(=O)N1c1ncc(Cc2ccccc2)s1 | 0 | 0 | 0 | 59.4 | 0 | 42.6
Cc1ccc(C(C)(C)C)c(OCCOCCn2cncn2)c1 | 0 | 0 | 0 | 78 | 0 | 0
C=CCOc1cccc(C(Nc2cc(C)ccn2)c2ccc3ccc(C)nc3c2O)c1 (stereo unspecified) | 0 | 0 | 0 | 0 | - | -
CCOC(=O)N1CCN(Cc2ccc3c(c2)CN(C(=O)C2CNC(=O)C2)CCO3)CC1 (stereo unspecified) | 0 | 0 | 0 | 61 | 0 | 0
COc1cc(CN2CCN(Cc3ccc(Cl)cc3)CC2)cc(OC)c1OC | 0 | 0 | 0 | 78 | 0 | 0
Cc1ccc(C)c(NC(=O)Cn2c(C)c3cnn(-c4ccccc4)c(=O)c3c2C)c1 | 0 | 0 | 0 | 0 | - | -
COc1ccc(C(Nc2cc(C)ccn2)c2ccc3ccc(C)nc3c2O)cc1OC (stereo unspecified) | 0 | 0 | 0 | 0 | - | -
Cn1c(SCC(=O)NCc2cccs2)nnc1-c1cccs1 | 0 | 0 | 0 | 0 | - | -
O=C1CC(c2ccc(Cl)cc2)CC2=C1C(c1ccc3c(c1)OCO3)Nc1ccccc1N2 (stereo unspecified) | 0 | 0 | 0 | 0 | - | -
CCOc1ccc(CN2CCC(N3CCN(C)CC3)CC2)cc1 | 0 | 0 | 0 | 69.7 | 0 | 0
Clc1ccc(OCCOCCn2cncn2)cc1Cl | 0 | 0 | 0 | 80 | 0 | 0
COc1ccc(CNC(=O)CSCc2ccc(F)cc2)cc1 | 0 | 0 | 0 | 0 | - | -
O=C(N/N=C/c1c(O)ccc2ccccc12)c1c[nH]c2ccccc12 | 0 | 0 | 0 | 0 | - | -
Cc1sc(NC(=O)CN(Cc2ccc(F)cc2)C(=O)C(C)(C)C)c(C(N)=O)c1C | 0 | 0 | 0 | 68 | 0 | 0
COc1ccc(/C=N/N=C2\NC(=O)C(CC(=O)Nc3ccc(C)cc3)S2)cc1 (stereo unspecified) | 0 | 0 | 0 | 72.6 | 0 | 0
SMILES | GPR151 activ | TEAD-YAP inh | FBW7 act | MITF inh | MITF confirm | AS interf ctr | others
CCOc1ccc(CN2CCN(Cc3ccc(OC)cc3)CC2)cc1 | 0 | 0 | 0 | 57.8 | 0 | 0
Nc1cccc(-c2cnn3c(NCC4CC4)ccnc23)c1 | 0 | 0 | 0 | 0 | - | -
CN(C)/C=C/C=C/C(=O)C1CCC/C(=C\C=C\N(C)C)C1=O (stereo unspecified) | 0 | 0 | 0 | 70.4 | 62.7 | 0 | AS interf DR=0
Cc1ccc(OCCN2CCCCC2)c([N+](=O)[O-])c1 | 0 | 0 | 0 | 64 | 0 | 0
C=CCNc1nc(Nc2ccc(OC)cc2)c2cnn(C)c2n1 | 0 | 0 | 0 | 0 | - | -
CC1CN(CCOc2ccc(Br)cc2Cl)CC(C)O1 (stereo unspecified) | 0 | 0 | 0 | 51 | 0 | 0
CC(C)(c1ccc(O)c(N)c1)c1ccc(O)c(N)c1 | 0 | 0 | 0 | 74 | 0 | 33
COc1ccc(S(=O)(=O)CCC(=O)Nc2nc3ccc(OC)cc3s2)cc1 | 0 | 0 | 0 | 54 | 28 | 0
c1coc(CN2CCN(C3CCCCC3)CC2)c1 | 0 | 0 | 0 | 64 | 0 | 0
Cc1ccc(-c2ncn(-c3ccc(Nc4cc(Nc5ccccc5C(N)=O)c(C5CC5)cn4)cc3)n2)cn1 | 0 | 0 | 0 | 0 | - | -
O=S(=O)(c1cccc(S(=O)(=O)N2CCN(Cc3ccccc3)CC2)c1)N1CCCC1 | 0 | 0 | 0 | 53 | 0 | 0
CCCN(CCO)Cc1ccccc1C(F)(F)F | 0 | 0 | 0 | 51 | 0 | 0
COc1cc(/C=C2\C(=O)N(c3ccc(C(=O)OC(C)C)cc3)N=C2C)ccc1O | 0 | 0 | 0 | 0 | - | -
COC(=O)c1ccc(CN(c2ccccc2)S(=O)(=O)c2ccccc2)cc1 | 0 | 0 | 0 | 0 | - | -
c1ccc(CNc2ncnc3c2cnn3-c2ccccc2)cc1 | 0 | 0 | 0 | 0 | - | -
Cc1nnc(C2CCCN(C(=O)NCc3cccc4ccccc34)C2)s1 (stereo unspecified) | 0 | 0 | 0 | 0 | - | -
OC(COc1cccc2ccccc12)Cn1c2ccccc2c2ccccc21 (stereo unspecified) | 0 | 0 | 0 | 0 | - | -
COc1ccccc1N1CCN(C2CCN(Cc3cccc(F)c3)CC2)CC1 | 0 | 0 | 0 | 62 | 0 | 0
CN(C)CCOCCOc1ccccc1-c1ccccc1 | 0 | 0 | 0 | 86.6 | 40.7 | 0 | AS interf DR=0
O=C(c1cccc2ccccc12)N1CCN(Cc2cccnc2)CC1 | 0 | 0 | 0 | 60 | 0 | 0
CCCCNCCOc1ccccc1F | 0 | 0 | 0 | 64.5 | 0 | 0
O=S(=O)(c1ccc2ccccc2c1)N1CCN(Cc2ccccc2F)CC1 | 0 | 0 | 0 | 54.1 | 0 | 0
CCOC(=O)C1CCCN(Cc2cccc(C(F)(F)F)c2)C1 (stereo unspecified) | 0 | 0 | 0 | 52 | 0 | 0
CC(C)c1cccc(OCCOCCNCCN)c1 | 0 | 0 | 0 | 51 | 0 | 0
CC(C)(C)C(=O)COC(=O)[C@@H]1CC(O)CN1S(=O)(=O)c1ccc(F)cc1 (stereo partly specified) | 0 | 0 | 0 | 59.8 | 0 | 0
SMILES | GPR151 activ | TEAD-YAP inh | FBW7 act | MITF inh | MITF confirm | AS interf ctr | others
O=C(CN1Cc2ccccc2OC(c2ccccc2F)C1)NCC1CCS(=O)(=O)C1 (stereo unspecified) | 0 | 0 | 0 | 61.5 | 0 | 0
NC(=O)c1ccc(-c2ncc(C(=O)Nc3ccccc3)s2)cc1 | 0 | 0 | 0 | 0 | - | -
COc1ccc(CN2CCN(S(=O)(=O)c3ccc(F)cc3)CC2)cc1OC | 0 | 0 | 0 | 52.9 | 0 | 0
O=C(CN1CCCC1)Nc1c2c(nc3c1CCC3)CCC2 | 0 | 0 | 0 | 75.7 | 0 | 0
COc1ccc(C2C(C#N)=C(N)Oc3c2sc2ccccc32)c2ccccc12 (stereo unspecified) | 0 | 0 | 0 | 0 | - | -
Cc1ccc(-c2nc3ccccc3c(=O)n2Cc2ccccc2Cl)cc1 | 0 | 0 | 0 | 0 | - | -
COc1ccc(NC(=O)C(C)(C)N(C)C(=O)Cn2nnnc2N)cc1 | 0 | 0 | 0 | 0 | - | -
COCCCN1C(=O)c2cccc3cc(N)cc(c23)C1=O | 0 | 0 | 0 | 0 | - | -

Source: PubChem BioAssay (The Scripps Research Institute Molecular Screening Center)
